Measured values reported in PubChem BioAssay AID1159568 (Broad Institute, 2015).
Potency and affinity values are given separately. Records with an inconclusive call do not appear. A number with no mark means an inactive call.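 Rule for the calls: active = signal loss with an EC50 at or below twice the highest valid dose for that sample; inconclusive = flat curve with 30 to 70% inhibition, or poor fit; inactive = the rest.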

assay: P. falciparum Dd2 growth inhibitors, dose response, SYBR Green, dry powder samples, set 9 (AID 1159568); conditions: P. falciparum Dd2 in erythrocytes, 72 h; series mostly up to 19.5 µM; activity change, negative = inhibition: at the top concentration

Row | Compound | activity change, negative = inhibition
1 | COCC(=O)N1C[C@H](C)[C@@H](OC)CN(C)C(=O)c2ccc(NC(=O)Nc3cccc(F)c3)cc2OC[C@@H]1C | 4.93% [at 6.8 µM]
2 | C[C@H]1CN([C@@H](C)CO)C(=O)CCCn2cc(nn2)CO[C@H]1CN(C)C(=O)Nc1cccc2ccccc12 | 0.508%
3 | COc1ccc(CNC(=O)C[C@H]2CC[C@@H](NC(=O)CN(C)C)[C@H](CO)O2)cc1 | -8.93%
4 | COc1ccc(NC(=O)N(C)C[C@H]2Oc3ccc(NC(=O)CCN4CCOCC4)cc3C(=O)N([C@H](C)CO)C[C@@H]2C)cc1 | -2.62%
5 | CC(C)[C@@H]1COCc2cnnn2CCC[C@H](C)C(=O)N1 | 0.842%
6 | O=C(NCc1ccc2c(c1)OCO2)[C@@H]1[C@@H](CO)[C@@H]2Cn3c(cccc3=O)[C@H]1N2Cc1cncnc1 | 2.33%
7 | Cc1noc(C)c1S(=O)(=O)N(C)C[C@H]1OCc2cn(nn2)CCCC(=O)N([C@@H](C)CO)C[C@@H]1C | -9.44%
8 | COc1cccc(NC(=O)N[C@@H]2CC[C@H](CC(=O)N3CCN(C)CC3)O[C@@H]2CO)c1 | 3.98%
